These results are taken from PubChem BioAssay.

Values joined by “and” are separate entries in the source; they are usually repeats but may differ in a detail not shown here. Equal values may be shown once. Some compounds were tested as several samples or in several runs, with calls that do not always agree. Active and inactive are the calls of the source. Unless noted, no rule for the calls is given here.

Test [1] is described as follows: signal quenchers or enhancers, Cy5 substrate/SSB – biochemical, NIH Clinical Collection, E. coli SSB, artefact control for HCV NS3 helicase inhibitor project (AID 743268). As to conditions: Cy5-oligo bound E. coli SSB, fluorescence interference.
In test [2] the test system is Hepatitis C virus NS3 helicase. Kind of test: blockers of NS3h binding to DNA – biochemical, fluorescence polarization, NIH Clinical Collection, primary screen (AID 743270). The note with it: NS3 helicase binding to Cy5-dT15 DNA, stronger effect = higher value, concentration not given here.
Test [3] has as its target Single-stranded DNA-binding protein (Escherichia coli (strain K12)) (UniProt P0AGE0). Kind of test: SSB-ssDNA binding inhibitors – biochemical, fluorescence polarization, NIH Clinical Collection, counter-screen for HCV NS3 helicase inhibitor project (AID 743271; in the data active = inhibition above about 28%). The note with it: E. coli SSB-DNA binding, stronger effect = higher value, concentration not given here. In general terms: Fluorescence polarisation rises when a labelled molecule tumbles more slowly, as on binding a larger partner.

Test [4] is described as follows: compounds distorting NS3 helicase fluorescence signal – biochemical, NIH Clinical Collection, artefact control for HCV NS3 helicase inhibitor project (AID 743272).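 Also: HCV NS3 helicase with a Cy5 labelled single stranded DNA probe.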 As to conditions: fluorescence interference counterscreen, HCV NS3 helicase assay; stronger effect = lower value. For orientation: A counterscreen serves to expose hits that act by an unwanted route or on another target.

Test [5] in a line: Wnt pathway potentiators raising nuclear beta-catenin – imaging, WNT3A-conditioned medium, mouse C2C12, NPC library, primary screen (AID 1117326; in the data active = nuclear beta-catenin stimulation mostly above about 4.2%, no sharp cut-off; inactive = mostly below about 10%). As to conditions: stronger effect = higher value.
The nature of test [6]: stimulators of insulin release from INS-1E, primary screen, cell-based, 5 mM glucose, NPC library (AID 1117329;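 active = compound raises insulin release from rat beta cells at 5 mM glucose, no numeric limit stated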). The note with it: rat INS-1E insulin secretion, at 10 µM, stronger effect = higher value.
Test [7] can be described thus: growth inhibition of GSK3B-pretreated HCT116 cells – cell-based, CellTiter-Glo, 0.2 to 20 µM (AID 1117336;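 active = compounds lowering colon cancer cell viability after pretreatment blocking the GSK3B kinase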). As to conditions: HCT116 viability after GSK3B inhibitor, at 20 µM, stronger effect = higher value. Background: In ATP-based viability assays light output follows the ATP content of the culture.
Test [8] in a line: inhibition of endothelial tube formation, primary screen, imaging, VEGF stimulated, CD31 staining, tube area, NPC library (AID 1117340;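 active = compound that reduces growth-factor-driven endothelial tube area in a mixed cell culture, no cutoff stated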). The note with it: VEGF-stimulated ADSC/ECFC co-culture, at 10 µM, stronger effect = higher value.
Test [9] in a line: GLP1 release stimulators, primary, NCI-H716, NPC library (AID 1117341;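 active = compound raises GLP1 secretion from the human gut endocrine cells, with no numeric limit stated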). As to conditions: NCI-H716 cells, at 10 µM, stronger effect = higher value.
A short description of test [10]: HCT116 colon cancer cell growth inhibition, primary screen, CellTiter-Glo luminescence, NPC library (AID 1117342;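 active = compounds that lower survival of HCT116 colon cancer cells in the luminescence readout, no numeric limit stated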). As to conditions: at 20 µM (top of the series).
The nature of test [11]: reduced SW480 viability measured with CellTiter-Glo, NPC library, primary (AID 1117343;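 active = compounds that lower viability of the colon cancer cells in the luminescence readout, with no numeric limit stated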). The note with it: CellTiter-Glo luminescence; at 20 µM (top of the series).
Test [12] in a line: NPC library primary testing for decreased DLD-1 cell viability via CellTiter-Glo (AID 1117346;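 active = compounds that lower survival of DLD-1 colon cancer cells in the luminescence readout, no cutoff given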). The note with it: DLD-1 viability, CellTiter-Glo luminescence; at 20 µM (top of the series).
Test [13] concerns the target 6-phosphogluconate dehydrogenase, decarboxylating (Homo sapiens) (UniProt P52209). Kind of test: inhibition of human phosphogluconate dehydrogenase – biochemical, recombinant enzyme, NADPH absorbance, primary screen (AID 1159550;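 active = at least 20% inhibition of 6-phosphogluconate dehydrogenase activity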). The note with it: recombinant 6PGD, NADPH absorbance 341 nm; at 10 µM; stronger effect = higher value.
Test [14] is described as follows: EMT-state selective cytotoxicity in co-culture – imaging, PC-3E GFP, TEM4-18 mCherry, primary screen (AID 1345086;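 active = compounds killing one labelled cell type while sparing the other, by normalised counts and ratio limits, not self-fluorescent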;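 as to all read-outs here: cells exposed to compound for 72 h before imaging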;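 as to red/green cell ratio (normalised): normalised mesenchymal count divided by normalised epithelial count so high means epithelial killing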). The note with it: PC-3E GFP / TEM4-18 mCherry co-culture, imaging cell counts, at 1 µM; for red/green cell ratio (normalised): actives lie on both sides, counts scaled to control wells, 1 = unselective.
Test [15] is described as follows: viability loss with induced miR-34 in A549 – imaging, A549 dox-inducible miR-34, nuclei and caspase counts, primary screen (AID 1347080;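 active = compounds whose cell count with miR-34 switched on is under 0.7 times the count with it off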). As to conditions: A549 miR-34 inducible, Hoechst nuclei count, 48 h.
Test [16] can be described thus: MELAS cybrid and Rieske KO viability enhancers – cell-based, MELAS cybrids, Rieske KO mouse fibroblasts, CellTiter-Glo, primary screen (AID 1508586;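 active = mean z-score across replicates of 1.96 or higher in either the MELAS or the Rieske mutant cell line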;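 also: z relative to plate mean and SD of compound and empty wells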). As to conditions: low glucose.
The target of test [17] is NAD(+) hydrolase SARM1 (Homo sapiens) (UniProt Q6SZW1). Kind of test: blocking NAD cleavage by SARM1 SAM-TIR – cell lysate, NAD-Glo luminescence (AID 1508614;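 active = compound whose remaining NAD level is above about 45 nM, limit read from the data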;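 also: higher remaining NAD means stronger inhibition of SARM1 NADase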). The note with it: SAM-TIR HEK293T lysate NADase, at 1 µM, stronger effect = higher value.
Sequence of NAD(+) hydrolase SARM1 (Homo sapiens) (Q6SZW1 whole entry, looked up, the tested form may be a part): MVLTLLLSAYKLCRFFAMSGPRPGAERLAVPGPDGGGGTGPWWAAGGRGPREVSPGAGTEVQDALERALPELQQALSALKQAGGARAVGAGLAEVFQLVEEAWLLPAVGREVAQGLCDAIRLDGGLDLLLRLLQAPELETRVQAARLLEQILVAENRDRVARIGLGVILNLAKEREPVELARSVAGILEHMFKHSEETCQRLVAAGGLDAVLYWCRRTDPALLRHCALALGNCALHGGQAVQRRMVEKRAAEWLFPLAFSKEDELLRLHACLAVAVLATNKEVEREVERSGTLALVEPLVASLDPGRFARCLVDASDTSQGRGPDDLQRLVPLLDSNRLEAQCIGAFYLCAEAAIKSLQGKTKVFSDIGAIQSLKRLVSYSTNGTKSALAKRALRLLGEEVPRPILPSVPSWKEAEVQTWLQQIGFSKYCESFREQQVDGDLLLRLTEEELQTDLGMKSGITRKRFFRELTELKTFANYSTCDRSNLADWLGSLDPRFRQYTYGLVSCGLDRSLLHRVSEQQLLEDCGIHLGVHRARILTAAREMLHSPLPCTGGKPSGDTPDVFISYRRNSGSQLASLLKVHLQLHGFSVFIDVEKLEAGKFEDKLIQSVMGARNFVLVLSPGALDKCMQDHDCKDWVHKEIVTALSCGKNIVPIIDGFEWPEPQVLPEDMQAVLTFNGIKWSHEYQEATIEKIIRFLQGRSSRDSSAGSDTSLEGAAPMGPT
The target in test [18] is Mitogen-activated protein kinase 7 (Homo sapiens) (UniProt Q13164). The test is described as follows: Gal4-ERK5 driven luciferase induction – cell-based, HTS, primary screen (AID 1508626;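 active = luciferase signal above three times the same-plate solvent-only control wells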;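 also: luciferase driven by Gal4-ERK5 fusion binding five Gal4 sites before minimal TATA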). The note with it: HeLa Gal4-ERK5 transactivation, 18 h, at 5 µM, stronger effect = higher value.
Sequence of Mitogen-activated protein kinase 7 (Homo sapiens) (Q13164 whole entry, looked up, the tested form may be a part): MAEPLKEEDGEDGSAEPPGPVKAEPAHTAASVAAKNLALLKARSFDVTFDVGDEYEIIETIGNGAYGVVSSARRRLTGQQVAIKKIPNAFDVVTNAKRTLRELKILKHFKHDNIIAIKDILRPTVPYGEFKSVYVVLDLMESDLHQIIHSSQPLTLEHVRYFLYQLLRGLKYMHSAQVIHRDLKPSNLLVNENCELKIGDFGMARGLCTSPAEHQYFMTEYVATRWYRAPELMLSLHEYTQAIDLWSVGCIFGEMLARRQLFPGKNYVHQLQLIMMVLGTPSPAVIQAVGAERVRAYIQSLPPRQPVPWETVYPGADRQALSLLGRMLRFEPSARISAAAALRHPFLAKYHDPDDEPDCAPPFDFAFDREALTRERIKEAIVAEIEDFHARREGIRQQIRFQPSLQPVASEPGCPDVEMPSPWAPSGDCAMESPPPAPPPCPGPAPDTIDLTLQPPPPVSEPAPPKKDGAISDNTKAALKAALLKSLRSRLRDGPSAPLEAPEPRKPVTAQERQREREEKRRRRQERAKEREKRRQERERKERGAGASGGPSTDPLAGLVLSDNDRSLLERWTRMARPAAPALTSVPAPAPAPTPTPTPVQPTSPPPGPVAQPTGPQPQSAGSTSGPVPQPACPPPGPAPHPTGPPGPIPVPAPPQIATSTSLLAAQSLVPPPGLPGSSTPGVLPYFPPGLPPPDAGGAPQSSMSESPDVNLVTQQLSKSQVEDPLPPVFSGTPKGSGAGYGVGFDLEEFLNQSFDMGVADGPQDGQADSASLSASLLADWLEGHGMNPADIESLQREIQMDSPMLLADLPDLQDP
The next test concerns F380Y. The test is described as follows: BK channel mutant inhibitors and activators – cell-based, U2OS BacMam, thallium flux, beta subunits, selectivity assay, profiling panel (AID 1259406;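 active = thallium flux through the channel raised or lowered by more than 3 SD from vehicle-only wells, actives on both sides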;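 also: initial slope of Thallos dye fluorescence rise after thallium is added; log ratio against the mean of 0.3% DMSO vehicle wells on the same plate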). As to conditions: U2OS BacMam BK variants, at 30 µM.
Where [19] appears, read: measured here: epithelial PC-3E GFP cell survival.
Setting [20] is: measured here: mesenchymal TEM4-18 mCherry cell survival.
Setting [21] is: MELAS cybrid survival, CellTiter-Glo 48 h, stronger effect = higher value.
The mark [22] stands for this setting: Rieske KO mouse fibroblast survival, CellTiter-Glo 72 h.

Sequence of 6-phosphogluconate dehydrogenase, decarboxylating (Homo sapiens) (P52209 whole entry, looked up): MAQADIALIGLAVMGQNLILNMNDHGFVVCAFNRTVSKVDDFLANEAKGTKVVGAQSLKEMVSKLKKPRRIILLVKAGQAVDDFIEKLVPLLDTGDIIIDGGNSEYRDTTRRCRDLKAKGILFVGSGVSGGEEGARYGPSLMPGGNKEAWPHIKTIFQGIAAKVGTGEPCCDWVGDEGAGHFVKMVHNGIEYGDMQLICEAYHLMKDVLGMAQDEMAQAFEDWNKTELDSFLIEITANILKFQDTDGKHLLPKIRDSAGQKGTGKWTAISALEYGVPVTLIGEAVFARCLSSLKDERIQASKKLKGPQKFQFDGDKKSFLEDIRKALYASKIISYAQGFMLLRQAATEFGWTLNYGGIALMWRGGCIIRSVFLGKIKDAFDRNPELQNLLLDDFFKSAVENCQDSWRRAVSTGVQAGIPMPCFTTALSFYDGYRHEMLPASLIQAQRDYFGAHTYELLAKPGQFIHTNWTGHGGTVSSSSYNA

As for `CN(C)c1ccc(O)c2c1C[C@H]1C[C@H]3[C@H](N(C)C)C(=O)C(C(N)=O)=C(O)[C@@]3(O)C(=O)C1=C2O`, the fluorescence ratio in test [1] is 0.97 (inactive); in test [4] it was 0.89 (inactive). The inhibition (as a rule, the drop in the measured response relative to a control, in per cent) was -8.64% (inactive) in [2], 0.29% (inactive) in [3] and -17.9% (inactive) in test [13]. In addition, the nuclear beta-catenin stimulation in test [5] (at 10 µM) was 3.7% (inactive); in test [5] (stimulation, at 2 µM), 6.6%. Also, the insulin secretion stimulation in test [6] was 1.5% (inactive). Also, the viability decrease in test [7] was -31.1% (inactive). The tube area decrease in test [8] was 6.7% (inactive). Moreover, in test [9], the GLP1 secretion stimulation is -1.4% (inactive). Also, the inhibition of viability in test [10] was 17.9% (inactive). Further, the results for the viability decrease (inhibition) in test [11] and in test [12] were 65.6% (active) and 74.4% (active), respectively. For the same compound, in test [14], the red/green cell ratio (normalised) is 1.2 (inactive). Further, the values for the normalised cell number in test [14] (setting [19]) and in test [14] (setting [20]) were 0.99 and 1.19, respectively. In addition, the fold change in test [15] (stronger effect = lower value, cell number ratio, induced over uninduced) was 1.15 (inactive) and 0.819 (inactive) and 0.689 (active); in test [15] (measured here: relative caspase fold change +Dox/-Dox) it was 0.974 and 2.86 and 1.89. Also, the cell count was 2650 and 5110 and 3260 in [15] (measured here: total cells with miR-34 induction, stronger effect = lower value); 2300 and 6240 and 4740 in [15] (measured here: total cells without miR-34 induction). Also, the z-score in [16] (setting [21]) was -2.76 (inactive) and 0.283 (inactive); in test [16] (setting [22]) it was -3.81 and -1.93. Further, the remaining NAD in [17] is 10 nM (inactive). The luciferase signal in [18] was 52 AU (inactive). Also, the log fold change Tl+ flux in the test with F380Y is -0.0263 (inactive).

For the compound `CN1CCN(CCCN2c3ccccc3Sc3ccc(C(F)(F)F)cc32)CC1`, the fluorescence ratio in test [1] was 0.87 (inactive); in [4], 0.85 (inactive). The results for the inhibition in test [2], in test [3] and in test [13] were -1.19% (inactive), 1.44% (inactive) and 8.36% (inactive), respectively. Moreover, the nuclear beta-catenin stimulation in test [5] (at 10 µM) was 32.2% (inactive); in [5] (stimulation, at 2 µM) it was 0.2%. The insulin secretion stimulation in test [6] was 6.1% (inactive). Also, the viability decrease in test [7] was 110% (active). Further, the tube area decrease in test [8] is 106% (active). Besides, in test [9], the GLP1 secretion stimulation is 28.8% (active). In addition, the inhibition of viability in test [10] is 112% (active). Moreover, the results for the viability decrease (inhibition) in [11] and in [12] were 132% (active) and 99.8% (active), respectively. In addition, the red/green cell ratio (normalised) in test [14] is 0.91 (inactive). In addition, the normalised cell number in [14] (setting [19]) worked out at 1; in test [14] (setting [20]), 0.91. The z-score in test [16] (setting [21]) is -0.198 (inactive) and -1.6 (inactive) and 0.134 (inactive); in test [16] (setting [22]) it was -0.246 and 0.0911 and -0.232. The remaining NAD in test [17] is 10 nM (inactive). Moreover, the luciferase signal in [18] was 52 AU (inactive). In addition, the log fold change Tl+ flux in the test on F380Y is 0.0849 (inactive).

Regarding `Cc1c(OCC(F)(F)F)ccnc1CS(=O)c1nc2ccccc2[nH]1` (centres undefined), the results for the fluorescence ratio in test [1] and in [4] were 0.95 (inactive) and 0.94 (inactive), respectively. Moreover, the inhibition in test [2] was 1.53% (inactive); in test [3] it was 1.18% (inactive); in test [13] it was -1.09% (inactive). Also, the nuclear beta-catenin stimulation was 5.4% (inactive) in test [5] (at 10 µM) and 2.1% in test [5] (stimulation, at 2 µM). In [6], the insulin secretion stimulation was 0.9% (inactive). For the same compound, the viability decrease in [7] is 27.8% (inactive). Besides, the tube area decrease in test [8] was 32.8% (inactive). Moreover, the GLP1 secretion stimulation in [9] is -1.8% (inactive). Further, the inhibition of viability in test [10] was 54.6% (active). Further, the viability decrease (inhibition) in [11] is 13.2% (inactive); in [12], -8.8% (inactive). Further, the red/green cell ratio (normalised) in test [14] is 1.36 (inactive) and 1.09 (inactive). Moreover, the normalised cell number in test [14] (setting [19]) is 0.7 and 1.26; in test [14] (setting [20]), 0.95 and 1.36. The z-score in [16] (setting [21]) is -0.355 (inactive) and 2.16 (active); in test [16] (setting [22]), 0.886 and 0.276. Besides, the remaining NAD in [17] is 10 nM (inactive). In addition, the luciferase signal in test [18] was 60 AU (inactive).
